In PubChem BioAssay (EPA / NIEHS):
Activity calls are given as the source filed them. How the source made its calls: active means hit-call score of the fitted dose curve at least 0.9, where 1 is the maximum; inactive means score below 0.9.

Tests used:
[1] = read-out: Cyclin D1 (CCND1), CCND1 (gene 595); assay: LTEA_HepaRG_CCND1: Life Technologies and Expression Analysis (LTEA) Assay for Cyclin D1 (CCND1) using HepaRG (AID 2283451); details: mRNA level, 48 h; actives raise or lower the signal;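 on AC50: differentiated human HepaRG liver cells in serum-free induction medium; TaqMan qRT-PCR transcript level normalised to ACTB GAPDH and POLR2A housekeeping genes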
Method in brief: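 HepaRG plated 48 h, medium switched to serum-free induction medium, chemicals added in duplicate (top 100 uM, half-log steps, 0.5% DMSO) for 48 h, cells lysed, RNA measured by TaqMan qRT-PCR.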

[2] = read-out: catalase (CAT), CAT (gene 847); assay: LTEA_HepaRG_CAT: Life Technologies and Expression Analysis (LTEA) Assay for catalase (CAT) using HepaRG (AID 2283452); details: mRNA level, 48 h; actives raise or lower the signal
Method in brief: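 Differentiated HepaRG cells in serum-free induction medium were dosed 48 h in duplicate, eight half-log concentrations from 100 uM in 0.5% DMSO. Transcript measured by TaqMan qRT-PCR, normalised to ACTB/GAPDH/POLR2A, fitted bidirectionally against DMSO.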

[3] = read-out: flavin-containing dimethylaniline monooxygenases 3 (FMO3), FMO3 (gene 2328); assay: LTEA_HepaRG_FMO3: Life Technologies and Expression Analysis (LTEA) Assay for flavin-containing dimethylaniline monooxygenases 3 (FMO3) using HepaRG (AID 2283453); details: mRNA level, 48 h; actives raise or lower the signal;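 on AC50: differentiated human HepaRG liver cells in serum-free induction medium; FMO3 transcript by TaqMan qRT-PCR normalized to ACTB GAPDH and POLR2A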
Method in brief: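 FMO3 transcript quantified by TaqMan qRT-PCR against three housekeeping genes after 48 h chemical exposure of HepaRG cells. Eight-point half-log series, top 100 uM, 0.5% DMSO vehicle; phenobarbital 1mM induction control; up- or down-regulation fitted.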

[4] = read-out: Cytochrome P450 (CYP1A1), CYP1A1 (gene 1543); assay: LTEA_HepaRG_CYP1A1: Life Technologies and Expression Analysis (LTEA) Assay for Cytochrome P450 (CYP1A1) using HepaRG (AID 2283454); details: mRNA level, 48 h; actives raise or lower the signal
Method in brief: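 HepaRG, 48 h post-plating switched to serum-free induction medium; 8-pt conc-response (top 100 uM, half-log, 0.5% DMSO), duplicates, 48 h. Lysis in RLT, TaqMan qRT-PCR for CYP1A1; gain or loss vs DMSO.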

[5] = read-out: CFLAR gene, CFLAR (gene 8837); assay: LTEA_HepaRG_CFLAR: Life Technologies and Expression Analysis (LTEA) Assay for CFLAR gene using HepaRG (AID 2283455); details: mRNA level, 48 h; actives raise or lower the signal
Method in brief: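 Gain- or loss-of-signal changes in CFLAR transcript were fitted bidirectionally relative to 0.5% DMSO. Cells (HepaRG, duplicate wells) were dosed for 48 h across eight half-log concentrations topping at 100 uM; quantitation by TaqMan qRT-PCR.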

[6] = read-out: Forkhead box O1 (FOXO1), FOXO1 (gene 2308); assay: LTEA_HepaRG_FOXO1: Life Technologies and Expression Analysis (LTEA) Assay for Forkhead box O1 (FOXO1) using HepaRG (AID 2283456); details: mRNA level, 48 h; actives raise or lower the signal
Method in brief: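 Using one lot of HepaRG hepatic cells kept in 0.5% DMSO, the team applied test chemicals in duplicate, half-log dilutions from 100 uM, for 48 h. Expression, normalised to ACTB/GAPDH/POLR2A, was compared with vehicle in either direction.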

[7] = read-out: growth arrest and DNA damage 45 (GADD45A), GADD45A (gene 1647); assay: LTEA_HepaRG_GADD45A: Life Technologies and Expression Analysis (LTEA) Assay for growth arrest and DNA damage 45 (GADD45A) using HepaRG (AID 2283458); details: mRNA level, 48 h; actives raise or lower the signal
Method in brief: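 GADD45A expression was measured by TaqMan qRT-PCR against three housekeeping genes (ACTB, GAPDH, POLR2A) after 48 h treatment of HepaRG cells. Eight-point half-log series up to 100 uM in 0.5% DMSO, run in duplicate.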

[8] = read-out: Forkhead box O3 (FOXO3), FOXO3 (gene 2309); assay: LTEA_HepaRG_FOXO3: Life Technologies and Expression Analysis (LTEA) Assay for Forkhead box O3 (FOXO3) using HepaRG (AID 2283459); details: mRNA level, 48 h; actives raise or lower the signal
Method in brief: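 Gene-expression endpoint: FOXO3 transcript level by qRT-PCR in HepaRG cultures treated 48 h with chemicals up to 100 uM (half-log, 0.5% DMSO vehicle).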

[9] = read-out: ABC Transporter (ABCB1), ABCB1 (gene 5243); assay: LTEA_HepaRG_ABCB1: Life Technologies and Expression Analysis (LTEA) Assay for ABC Transporter (ABCB1) using HepaRG (AID 2283460); details: mRNA level, 48 h; actives raise or lower the signal
Method in brief: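 Human liver HepaRG line treated 48 h with up to 100 uM compound (eight half-log points, 0.5% DMSO); ABCB1 mRNA change fitted bidirectionally against DMSO controls.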

[10] = read-out: growth arrest and DNA damage 45 (GADD45B), GADD45B (gene 4616); assay: LTEA_HepaRG_GADD45B: Life Technologies and Expression Analysis (LTEA) Assay for growth arrest and DNA damage 45 (GADD45B) using HepaRG (AID 2283461); details: mRNA level, 48 h; actives raise or lower the signal
Method in brief: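 HepaRG, ~100,000 cells/well, 48 h plating; serum-free induction medium; cpd 100 uM top, half-log x8, 0.5% DMSO, duplicate, 48 h; lysis in RLT, RNA isolation, qRT-PCR; norm ACTB/GAPDH/POLR2A; bidirectional fit vs DMSO.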

[11] = read-out: ABC Transporter (ABCC3), ABCC3 (gene 8714); assay: LTEA_HepaRG_ABCC3: Life Technologies and Expression Analysis (LTEA) Assay for ABC Transporter (ABCC3) using HepaRG (AID 2283462); details: mRNA level, 48 h; actives raise or lower the signal
Method in brief: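 Human HepaRG, 48 h dosing, 8-pt half-log series from 100 uM, 0.5% DMSO vehicle, duplicates. ABCC3 mRNA by TaqMan qRT-PCR, housekeeping-normalized; bidirectional curve fit vs DMSO.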

[12] = read-out: ABC Transporter (ABCB11), ABCB11 (gene 8647); assay: LTEA_HepaRG_ABCB11: Life Technologies and Expression Analysis (LTEA) Assay for ABC Transporter (ABCB11) using HepaRG (AID 2283463); details: mRNA level, 48 h; actives raise or lower the signal
Method in brief: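 Using HepaRG cultures held in 0.5% DMSO, chemicals were tested at half-log dilutions from 100 uM for 48 h. Induction or suppression of ABCB11 mRNA, normalized to ACTB, GAPDH and POLR2A, was fitted bidirectionally against vehicle.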

[13] = read-out: ABC Transporter (ABCC2), ABCC2 (gene 1244); assay: LTEA_HepaRG_ABCC2: Life Technologies and Expression Analysis (LTEA) Assay for ABC Transporter (ABCC2) using HepaRG (AID 2283464); details: mRNA level, 48 h; actives raise or lower the signal
Method in brief: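 HepaRG, 48 h post-plating; serum-free induction medium; cpd 8-pt, 100 uM top, half-log, 0.5% DMSO, duplicate, 48 h. Readout: ABCC2 mRNA by qRT-PCR, norm. ACTB/GAPDH/POLR2A. Bidirectional fit vs DMSO baseline.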

[14] = read-out: Broad substrate specificity ATP-binding cassette transporter ABCG2 (Homo sapiens) (UniProt Q9UNQ0); assay: LTEA_HepaRG_ABCG2: Life Technologies and Expression Analysis (LTEA) Assay for ABC Transporter (ABCG2) using HepaRG (AID 2283465); details: mRNA level, 48 h; actives raise or lower the signal
Method in brief: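 Gene expression of ABCG2 in HepaRG liver cells is quantified by qRT-PCR following 48 h exposure across an eight-point series topping at 100 uM. Values come from bidirectional fitting relative to DMSO vehicle.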

[15] = read-out: ATP-citrate lyase (ACLY), ACLY (gene 47); assay: LTEA_HepaRG_ACLY: Life Technologies and Expression Analysis (LTEA) Assay for ATP-citrate lyase (ACLY) using HepaRG (AID 2283466); details: mRNA level, 48 h; actives raise or lower the signal
Method in brief: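 ACLY expression changes in human HepaRG liver cells are quantified by qRT-PCR after 48 h exposure to test chemicals (maximum 100 uM, half-log steps). Values are fitted in both directions relative to 0.5% DMSO vehicle.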

[16] = read-out: Peroxisomal acyl-coenzyme A oxidase 1 (ACOX1) gene, ACOX1 (gene 51); assay: LTEA_HepaRG_ACOX1: Life Technologies and Expression Analysis (LTEA) Assay for Peroxisomal acyl-coenzyme A oxidase 1 (ACOX1) gene using HepaRG (AID 2283467); details: mRNA level, 48 h; actives raise or lower the signal
Method in brief: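 Human HepaRG hepatic cultures, 48 h treatment with test chemicals up to 100 uM. ACOX1 expression read by qRT-PCR relative to 0.5% DMSO vehicle.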

[17] = read-out: Alkaline Phosphatase, Placental (ALPP) gene, ALPP (gene 250); assay: LTEA_HepaRG_ALPP: Life Technologies and Expression Analysis (LTEA) Assay for Alkaline Phosphatase, Placental (ALPP) gene using HepaRG (AID 2283468); details: mRNA level, 48 h; actives raise or lower the signal;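 on AC50: differentiated human HepaRG liver cells in serum-free induction medium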
Method in brief: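 HepaRG, 48 h plating then 48 h dosing, serum-free induction medium, 0.5% DMSO. 8 conc, half-log, max 100 uM, duplicates. Endpoint: ALPP transcript by qRT-PCR, housekeeping-normalized; gain or loss fitted vs DMSO.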

[18] = read-out: Bcl-2 (BAD) gene, BAD (gene 572); assay: LTEA_HepaRG_BAD: Life Technologies and Expression Analysis (LTEA) Assay for Bcl-2 (BAD) gene using HepaRG (AID 2283469); details: mRNA level, 48 h; actives raise or lower the signal
Method in brief: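 Activity values reflect up- or down-regulation of BAD mRNA in human HepaRG hepatic cells treated 48 h in serum-free medium, with eight-point half-log dosing capped at 100 uM and 0.5% DMSO vehicle.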

[19] = read-out: Bcl-2 (BAX) gene, BAX (gene 581); assay: LTEA_HepaRG_BAX: Life Technologies and Expression Analysis (LTEA) Assay for Bcl-2 (BAX) gene using HepaRG (AID 2283470); details: mRNA level, 48 h; actives raise or lower the signal
Method in brief: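 Gene expression measured by Fluidigm qRT-PCR with three housekeeping genes for normalisation. HepaRG cells, plated 48 h beforehand, treated 48 h at up to 100 uM (8-point, half-log) in 0.5% DMSO. Bidirectional fitting versus DMSO.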

[20] = CEETOX_H295R_TESTO: CeeTox H295R High-throughput Steroidogenesis Assay for Testosterone (TESTO) (AID 2283457); details: actives raise or lower the signal
Method in brief: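 H295R, passage ≤10, 48 h dosing; media extracted with MTBE → HPLC-MS/MS for testosterone; 7-pt standard curve sets LLOQ/ULOQ; bidirectional fit vs DMSO; MTT viability same wells.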

Measured: AC50

Sequence of Broad substrate specificity ATP-binding cassette transporter ABCG2 (Homo sapiens) (Q9UNQ0 whole entry, looked up): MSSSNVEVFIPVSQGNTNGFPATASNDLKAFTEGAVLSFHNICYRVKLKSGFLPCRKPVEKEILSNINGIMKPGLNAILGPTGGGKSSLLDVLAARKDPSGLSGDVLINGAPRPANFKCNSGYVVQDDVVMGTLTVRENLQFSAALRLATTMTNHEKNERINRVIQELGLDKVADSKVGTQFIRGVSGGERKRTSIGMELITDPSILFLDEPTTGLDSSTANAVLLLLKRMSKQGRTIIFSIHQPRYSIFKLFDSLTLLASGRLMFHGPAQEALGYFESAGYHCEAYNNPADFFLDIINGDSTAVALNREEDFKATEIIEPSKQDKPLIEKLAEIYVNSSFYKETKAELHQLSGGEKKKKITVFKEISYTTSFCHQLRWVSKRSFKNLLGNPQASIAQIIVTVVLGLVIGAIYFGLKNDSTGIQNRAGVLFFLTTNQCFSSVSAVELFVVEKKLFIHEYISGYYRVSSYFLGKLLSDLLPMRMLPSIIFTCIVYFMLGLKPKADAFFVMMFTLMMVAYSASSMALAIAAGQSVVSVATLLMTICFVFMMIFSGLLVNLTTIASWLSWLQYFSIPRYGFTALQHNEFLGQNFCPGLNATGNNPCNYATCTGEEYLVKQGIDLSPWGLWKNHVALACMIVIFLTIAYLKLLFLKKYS

Clc1cc(Cl)c2c(c1)N=C1CCCCCN1C2
active: [4] 1.61 µM | [10] 6.31 µM
inactive: [1] | [2] | [3] | [5] | [6] | [7] | [8] | [9] | [11] | [12] | [13] | [14] | [15] | [16] | [17] | [18] | [19]

NC(=O)c1nc(-c2cccc(-c3cc(F)ccc3OCC(F)(F)C(F)(F)F)c2)n[nH]1
active: [2] 50 µM | [4] 20.1 µM | [8] 50 µM | [10] 77.2 µM | [11] 84 µM | [13] 89.8 µM | [14] 15.8 µM | [16] 81.4 µM | [17] 3.42 µM
inactive: [1] | [3] | [5] | [6] | [20] | [7] | [9] | [12] | [15] | [18] | [19]

O=C(Nc1ccc(Cl)cc1)Nc1ccc(Cl)c(Cl)c1
active: [2] 16.6 µM | [3] 22.9 µM | [4] 27.7 µM | [6] 18.6 µM | [7] 21.7 µM | [8] 11.8 µM | [9] 18.9 µM | [10] 22.9 µM | [12] 15 µM | [14] 12.4 µM | [15] 17.5 µM | [16] 18.5 µM | [17] 19.6 µM | [19] 29.2 µM
inactive: [1] | [5] | [20] | [11] | [13] | [18]

CC(C)(c1cc(Br)c(O)c(Br)c1)c1cc(Br)c(O)c(Br)c1
inactive: [2] | [3] | [4] | [6] | [7] | [9] | [11] | [13] | [14] | [15] | [17] | [18]
active: [1] 47.8 µM | [5] 71.8 µM | [8] 89.2 µM | [10] 74.5 µM | [12] 9.94 µM | [16] 89.1 µM | [19] 22.6 µM

O=C1c2ccccc2C(=O)N1CCc1noc(-c2ccc(CN3CCCCCC3)s2)n1
inactive: [1] | [2] | [3] | [5] | [6] | [7] | [8] | [9] | [10] | [11] | [12] | [13] | [14] | [15] | [16] | [17] | [18] | [19]
active: [4] 8.04 µM

CCO[Si](CCCNC(N)=O)(OCC)OCC
inactive: [1] | [2] | [3] | [5] | [6] | [7] | [8] | [9] | [10] | [11] | [12] | [13] | [14] | [15] | [16] | [17] | [18] | [19]
active: [4] 50 µM
